Compound activity deposited in PubChem BioAssay by Johns Hopkins Ion Channel Center.
Most compounds without a hit are left out; they make up all but 1.6% or so of the library.
KCNQ2 inh: inhibitors of rat KCNQ2 potassium channel; B-score at 10 µM; 310,000 compounds, 1.1% hits; O88943; CHO-K1 KCNQ2, FluxOR thallium flux, 20 min; stronger effect = lower value; AID 2156;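 active means fluorescence ratio B-score at most minus 3 library SDs, with starting brightness B-score within 2 library SDs, cut at about -5.5 in these data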
KCNQ2 pot: potentiators of rat KCNQ2 potassium channel; 310,000 compounds, 0.54% hits; B-score at 10 µM; O88943; CHO-K1 KCNQ2, FluxOR thallium flux fluorescence; stronger effect = higher value;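 active means fluorescence ratio B-score at least 3 SD of library B-scores, with initial fluorescence B-score within 3 of them, cut at about 5.3 in these data; same plate scores as AID 2156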;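 further: B-score of peak minus minimum over baseline fluorescence ratio after K+ and Tl+ stimulus; positive B-score means potentiation of KCNQ2 with more thallium influx and brighter signal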
Kir21 conf inh: confirmation of mouse Kir2.1 potassium channel inhibitors. shares compounds with KCNQ2 pot. Kir2.1-expressing cells, FluxOR thallium flux fluorescence; stronger effect = lower value. Tl flux remaining, % of negative control (stronger effect = lower value), % at 10 µM. 2,300 compounds, 41% hits;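 active means Primary-screen hit whose thallium flux fell at least 3 control SD below untreated wells in both duplicates, with normal baseline fluorescence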
HEK293 ctr: counter-screen for Kir2.1 inhibitors: effect in parental HEK293 cells. shares compounds with KCNQ2 pot. FluxOR thallium flux fluorescence; 0% = unstimulated blank wells. FluxOR signal as % of negative control (100 = no effect), % at 10 µM. 2,300 compounds, 19% hits;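 active means dye signal at least 3 control SD above or below untreated wells in both duplicates, raw fluorescence within 3, either direction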;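 further: percent is based on the flux ratio of peak minus minimum fluorescence over baseline F0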
CHO-K1 ctr: parental CHO-K1 activity in KCNQ2 potentiator counter-screen; shares compounds with KCNQ2 pot; AID 2282; parental CHO-K1 cells, FluxOR thallium flux fluorescence; zero = vehicle mean+3SD, 100% = vehicle-minus-blank window; activity increase over 3SD of controls, % at 10 µM; 1,200 compounds, 43% hits;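 active means signal rise of at least 3 SD above the untreated control mean, in both duplicate wells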;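 further: counter screen of KCNQ2 potentiator hits so any rise reflects channel-independent effects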
KCNQ1 pot spec: selectivity of KCNQ2 potentiators: effect on human KCNQ1; 1,200 compounds, 28% hits; activation over 3SD threshold, % at 10 µM; AID 2283; shares compounds with KCNQ2 pot; CHO KCNQ1 stable, FluxOR thallium flux fluorescence; beyond 3SD, as % of vehicle-control signal;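 active means fluorescence ratio rise of at least 3 SD of vehicle wells above their mean, in both replicate wells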
Target sequence (P51787 whole entry, looked up): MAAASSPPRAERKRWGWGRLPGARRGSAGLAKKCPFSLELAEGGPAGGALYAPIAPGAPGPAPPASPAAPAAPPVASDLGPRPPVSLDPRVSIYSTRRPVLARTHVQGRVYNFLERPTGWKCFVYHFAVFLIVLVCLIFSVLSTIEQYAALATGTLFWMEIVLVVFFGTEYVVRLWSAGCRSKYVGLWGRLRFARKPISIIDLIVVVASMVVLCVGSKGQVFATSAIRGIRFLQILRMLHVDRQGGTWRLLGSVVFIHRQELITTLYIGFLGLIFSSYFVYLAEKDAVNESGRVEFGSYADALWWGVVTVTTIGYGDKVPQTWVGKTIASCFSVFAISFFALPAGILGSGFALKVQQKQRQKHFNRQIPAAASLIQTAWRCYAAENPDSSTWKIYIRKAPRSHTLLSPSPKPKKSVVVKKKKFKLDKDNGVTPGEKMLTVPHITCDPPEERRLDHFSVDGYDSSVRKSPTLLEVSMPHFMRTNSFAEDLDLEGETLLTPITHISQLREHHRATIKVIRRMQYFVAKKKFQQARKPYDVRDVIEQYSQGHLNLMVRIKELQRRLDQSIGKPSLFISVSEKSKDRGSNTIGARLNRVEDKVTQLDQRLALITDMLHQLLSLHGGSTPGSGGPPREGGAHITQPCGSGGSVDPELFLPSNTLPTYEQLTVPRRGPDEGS
KCNQ2 pot confirm: rat KCNQ2 channel potentiator confirmation | shares compounds with KCNQ2 pot | CHO-KCNQ2 cells, FluxOR thallium flux fluorescence | potentiation, less the hit threshold, % at 10 µM | 1,200 compounds, 68% hits | AID 2287;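 active means fluorescence ratio rising 3 SD or more over the vehicle control mean in both replicates, plus primary screen hit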;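 further: peak minus minimum thallium fluorescence divided by baseline after K/Tl stimulus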
Kir2-1 sel: mouse Kir2.1 off-target activity of KCNQ2 potentiators | shares compounds with KCNQ2 pot | HEK293 Kir2.1, FluxOR thallium flux fluorescence | activity over 3SD threshold, % at 10 µM | 1,200 compounds, 2% hits;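 active means fluorescence ratio rise of at least 3 SD above the vehicle-control mean, seen in both replicates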
KCNQ2 W236L pot: rat KCNQ2 W236L mutant potentiation by KCNQ2 potentiators; shares compounds with KCNQ2 pot; CHO KCNQ2-W236L, automated patch clamp current; current increase over 3SD of negative controls (%), stronger effect = higher value, % at 25 µM; 940 compounds, 10% hits; AID 2558;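 active means current increase at least 3 SD of the untreated controls above them in both duplicate recordings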
A number is an active result.

For CN(c1ccc(Cl)cc1)c1cc(=O)n(C)c2ccccc12 the results were KCNQ2 inh inactive, Kir21 conf inh inactive and HEK293 ctr inactive.
`COCCNc1cnn(-c2ccccc2)c(=O)c1Cl` gave KCNQ2 inh inactive.
`COc1ccc(-c2oc3ccccc3c2C(=O)OCc2ccccc2OC)cc1` gave KCNQ2 inh inactive and KCNQ2 pot inactive.
For CN(C)N1C(N)=C(C#N)C(c2ccc3c(c2)OCO3)C2=C1CCCC2=O (centres undefined) the results were KCNQ2 inh inactive.
`CCCc1nc(SC)[nH]c(=O)c1C` gave KCNQ2 inh inactive and KCNQ2 pot inactive.
Cc1cc2c(ncn2C(C)C)c(NS(=O)(=O)c2ccc(F)cc2)c1C was read as KCNQ2 inh inactive, KCNQ2 pot 5.3, Kir21 conf inh inactive, HEK293 ctr inactive, CHO-K1 ctr inactive, KCNQ1 pot spec 9.7, KCNQ2 pot confirm 4.3, Kir2-1 sel inactive and KCNQ2 W236L pot inactive.
For COc1ccc(S(=O)(=O)N2CCOC23CCN(S(=O)(=O)c2cc(F)ccc2F)CC3)cc1 the results were KCNQ2 inh inactive.
Screening COc1cccc(OCC(O)CN2CCc3ccccc3C2)c1 (centres undefined) returned KCNQ2 inh inactive and KCNQ2 pot inactive.
Screening COc1ccc(/C=N/Nc2cc(C)nc3ccccc23)cc1 returned KCNQ2 inh inactive, Kir21 conf inh 35% and HEK293 ctr inactive.
`CCCc1sc(N/N=C/c2ccccn2)nc1-c1ccc(F)cc1` gave KCNQ2 inh inactive, KCNQ2 pot 5.8, Kir21 conf inh inactive, HEK293 ctr inactive, CHO-K1 ctr inactive, KCNQ1 pot spec 12, KCNQ2 pot confirm inactive and Kir2-1 sel inactive.
`Cc1cccc(C(=O)N2CCCC(N3CCN(c4ccc(F)cc4)CC3)C2)n1` (centres undefined) gave KCNQ2 inh inactive and KCNQ2 pot inactive.
Screening Cc1cc(C)c(C)c(S(=O)(=O)NCc2ccco2)c1C returned KCNQ2 inh inactive, Kir21 conf inh 54% and HEK293 ctr inactive.
For O=C(c1ccco1)N1CCN(C(=O)C2CC(=O)N(c3ccc(Cl)cc3)C2)CC1 (centres undefined) the results were KCNQ2 inh inactive and KCNQ2 pot inactive.
For CCN(CC)CCCN(C(=O)c1ccco1)c1nc(-c2ccc(C)cc2)cs1 the results were KCNQ2 inh inactive.
`CC(NC(=O)c1cc([N+](=O)[O-])cc([N+](=O)[O-])c1)C1CC2CCC1C2` (centres undefined) gave KCNQ2 inh inactive and KCNQ2 pot inactive.
Screening O=C(N/N=C/C1C(c2ccccc2)C1(Cl)Cl)c1cccc(Br)c1 (centres undefined) returned KCNQ2 inh inactive.
For Cc1cc(OCC(=O)NCCCN2CCOCC2)c2c(C)cc(=O)oc2c1 the results were KCNQ2 inh inactive.
CSc1ccc(/C=N/NC(=O)c2cccs2)cc1 was read as KCNQ2 inh inactive, KCNQ2 pot 14.4, Kir21 conf inh inactive, HEK293 ctr inactive, CHO-K1 ctr 10.9, KCNQ1 pot spec inactive, KCNQ2 pot confirm inactive and Kir2-1 sel inactive.
Screening CCc1ccc(C(C)NC(=O)C2CCCC2)cc1 (centres undefined) returned KCNQ2 inh inactive, KCNQ2 pot 12, Kir21 conf inh inactive, HEK293 ctr inactive, CHO-K1 ctr 9.3, KCNQ1 pot spec inactive, KCNQ2 pot confirm 18, Kir2-1 sel inactive and KCNQ2 W236L pot inactive.
For CCCCNc1cc(C)nc(NCc2ccccc2)n1 the results were KCNQ2 inh inactive, Kir21 conf inh 15% and HEK293 ctr inactive.
Screening O=C(O)C1=C[C@@H](C2CCCCC2)C[C@@H](OCc2ccc(CO)cc2)O1 returned KCNQ2 inh inactive and KCNQ2 pot inactive.
Screening CCc1nnc(NC(=O)c2cc(-c3cccnc3)nc3ccccc23)s1 returned KCNQ2 inh inactive and KCNQ2 pot inactive.
For Cc1cccc(CC(=O)NCCn2c(C)cc3ccccc32)c1 the results were KCNQ2 inh inactive, KCNQ2 pot 6.9, Kir21 conf inh inactive, HEK293 ctr inactive, CHO-K1 ctr 87, KCNQ1 pot spec inactive, KCNQ2 pot confirm 17, Kir2-1 sel inactive and KCNQ2 W236L pot inactive.
Screening Cc1coc2c1c(C)cc1oc(=O)c(CC(=O)N[C@@H](C)C(=O)O)c(C)c12 returned KCNQ2 inh inactive and KCNQ2 pot inactive.
`CCc1nnc(NC(=O)CSc2nnc(-c3cccnc3)n2C)s1` gave KCNQ2 inh inactive and KCNQ2 pot inactive.
Screening Cc1cc(C)cc(N(C(=O)CCC(=O)Nc2ccccn2)C(C(=O)NC(C)C)c2ccc(O)cc2)c1 (centres undefined) returned KCNQ2 inh inactive and KCNQ2 pot inactive.
For O=C(O)c1ccn2c(C(=O)c3ccc(Cl)cc3)c(-c3ccccc3)cc2c1 the results were KCNQ2 inh inactive, KCNQ2 pot 8.45, Kir21 conf inh inactive, HEK293 ctr inactive, CHO-K1 ctr inactive, KCNQ1 pot spec inactive, KCNQ2 pot confirm 15.5, Kir2-1 sel inactive and KCNQ2 W236L pot inactive.
Screening CN(Cc1ccc(F)cc1)C(=O)c1ccc(NS(=O)(=O)c2ccccc2)cc1 returned KCNQ2 inh inactive.
`CCOC(=O)c1cc(C(=O)OCC)c(=O)[nH]c1SCc1ccccc1` gave KCNQ2 inh inactive and KCNQ2 pot inactive.
Cc1cc(C)c(NC(=O)CS)c(Cl)c1 was read as KCNQ2 inh inactive, KCNQ2 pot 20, Kir21 conf inh inactive, HEK293 ctr inactive, CHO-K1 ctr inactive, KCNQ1 pot spec inactive, KCNQ2 pot confirm 95, Kir2-1 sel inactive and KCNQ2 W236L pot inactive.
Screening COc1ccc(/C=N/Nc2cc(C)nc3c(C)cccc23)cc1 returned KCNQ2 inh inactive.
`CN1CCC(N(C)C(=O)c2cc(=O)c3ccccc3o2)CC1` gave KCNQ2 inh inactive, Kir21 conf inh inactive and HEK293 ctr inactive.
`COc1cc(OC)cc(C(=O)NCC(=O)Nc2ccc(-c3ccccc3)cc2)c1` gave KCNQ2 inh inactive.
O=C(NCc1ccc2c(c1)OCO2)c1nc(S(=O)(=O)Cc2ccccc2F)ncc1Cl was read as KCNQ2 inh inactive.
`CCN(Cc1ccccc1)C(=O)CS(=O)(=O)c1ccccc1` gave KCNQ2 inh inactive and KCNQ2 pot inactive.
Screening Cc1ccc2nsnc2c1S(=O)(=O)Nc1cccc2nsnc12 returned KCNQ2 inh inactive, KCNQ2 pot 6.1, Kir21 conf inh inactive and HEK293 ctr 238%.
